Screening data deposited in PubChem BioAssay by several laboratories.
In the library only some 2% were active in any assay of this set; here they are far more common.
Rev-erbA mod: Rev-erb alpha (human) modulation; AID 1259318; 370,000 tested, 0.79% active; activity, % at 10 µM; Rev-erbα–FITC-DNA binding, fluorescence polarization, 90 min;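 active = activity above about 14%, limit read from the data; passing the limit was not always enough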
VLA-4 inh: inhibition in a human VLA-4 binding assay; P13612; VLA-4 expressing cells, ligand binding flow cytometry; inhibition, % (about 7 µM as worked out from the volumes in the protocol); 330,000 tested, 0.2% active; AID 2557; in the data active = inhibition above about 50%
Granule exo inh: lytic granule exocytosis inhibition; inhibition, % at 10 µM; TALL-104 LAMP-1 surface exposure, flow cytometry; cells stimulated with thapsigargin and PMA; 360,000 tested, 0.66% active;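 active = inhibition above about 55%, limit read from the data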
ABCB6 inh MLPCN: inhibitors of human ABC transporter ABCB6. Q9NP58. K562-ABCB6 porphyrin accumulation, flow cytometry, 1 h; active compounds read low. fluorescence ratio to DMSO, % at 10 µM. 360,000 tested, 0.19% active;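 active = fluorescence ratio to DMSO below 75%, the collection mean minus 3 SD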;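 note: signal is porphyrin accumulated inside mitochondria; lower ratio means ABCB6 inhibition with less porphyrin fluorescence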
Target sequence (Q9NP58 whole entry, looked up): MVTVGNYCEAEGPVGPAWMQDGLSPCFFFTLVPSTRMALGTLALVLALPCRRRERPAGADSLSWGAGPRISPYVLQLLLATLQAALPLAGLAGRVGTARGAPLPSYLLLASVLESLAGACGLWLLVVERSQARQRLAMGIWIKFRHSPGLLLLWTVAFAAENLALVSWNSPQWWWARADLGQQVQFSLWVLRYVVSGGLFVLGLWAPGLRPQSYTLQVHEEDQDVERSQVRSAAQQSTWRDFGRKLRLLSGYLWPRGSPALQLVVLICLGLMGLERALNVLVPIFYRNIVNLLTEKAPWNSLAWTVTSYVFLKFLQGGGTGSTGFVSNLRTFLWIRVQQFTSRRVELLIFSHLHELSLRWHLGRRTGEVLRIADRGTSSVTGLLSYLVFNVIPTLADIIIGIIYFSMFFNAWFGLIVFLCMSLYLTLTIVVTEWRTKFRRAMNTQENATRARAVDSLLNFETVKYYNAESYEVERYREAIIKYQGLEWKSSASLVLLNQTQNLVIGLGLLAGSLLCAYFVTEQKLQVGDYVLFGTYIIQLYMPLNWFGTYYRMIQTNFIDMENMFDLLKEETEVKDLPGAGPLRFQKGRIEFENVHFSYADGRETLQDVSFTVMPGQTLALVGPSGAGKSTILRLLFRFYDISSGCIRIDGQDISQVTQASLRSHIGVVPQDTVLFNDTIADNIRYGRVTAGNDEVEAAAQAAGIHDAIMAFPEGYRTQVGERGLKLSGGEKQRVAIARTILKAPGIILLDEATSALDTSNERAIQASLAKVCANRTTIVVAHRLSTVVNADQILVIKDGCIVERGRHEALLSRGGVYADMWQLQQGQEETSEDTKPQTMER
PG9 binder: PG9 antibody binding by small molecule; TR-FRET gp120-PG9 antibody binding; inhibition, % at 6.7 µM; 360,000 tested, 0.43% active; AID 624416; in the data active = inhibition above about 8.5%
Rev-erbA confirm: Rev-erb alpha (human) modulation, hit confirmation; shares compounds with Rev-erbA mod; Rev-erb alpha FITC-DNA binding, fluorescence polarization, 90 min; activation, % at 25 µM; 3,000 tested, 61% active; AID 1259319;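 active = activation at or above a set limit, or at least 3 SD above the negative control mean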
RORg counter: counter-screen for Rev-erb alpha modulators: RORgamma DNA binding; purified RORgamma protein-FITC-DNA binding, fluorescence polarization; 910 tested, 8% active; shares compounds with Rev-erbA mod; IC50, µM;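 active = Compounds whose fitted half-maximal concentration for disrupting protein-DNA binding is below 10 micromolar; the record names Rev-erb in its text, so the target is in doubt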
Hits are given with their value; . = inactive; / = not tested or not shown.

SMILES	Rev-erbA mod	VLA-4 inh	Granule exo inh	ABCB6 inh MLPCN	PG9 binder	Rev-erbA confirm	others
O=C(Nc1ccc2oc(-c3ccccc3)nc2c1)c1ccccc1F	.	.	.	.	.	/
C=CCn1c(C)c(/C=C/c2cc[n+](C)cc2)c2ccccc21	237	.	.	.	.	213	RORg counter=.
Cc1[nH]c2ccccc2c1/C=C/c1cc[n+](C)cc1	251	/	.	.	.	172	RORg counter=.
CCN(CC)C(=O)Cn1c(C)c(/C=C/c2cc[n+](C)cc2)c2ccccc21	158	.	.	.	.	139	RORg counter=.
CC(=O)Nc1ccc2c(c1)ncn2-c1ccccc1	.	.	.	.	.	/
O=C(CN1CCN(C(C(=O)Nc2ccc(Cl)cc2C(F)(F)F)c2ccccc2)CC1)NC1CC1 (configuration not stated)	.	.	.	.	.	/
Cc1cc(C)cc(NC(=O)CSc2nc3ccncc3[nH]2)c1	.	.	.	.	.	/
CCCN1CCCCC(NC(=O)c2ccc(C)cc2C)C1=O (configuration not stated)	.	/	/	/	.	/
COc1ccc(NC(=O)c2oc3cc(C)c(C)cc3c2C)c(OC)c1	21	.	.	.	.	.
Cc1cc(Nc2ccc(Cl)cc2)nc(-c2ccccc2O)n1	29.0	.	.	.	.	.
O=C(CCCn1c(=S)[nH]c2cc3c(cc2c1=O)OCO3)NCCc1ccccc1Cl	27	.	.	.	.	22
O=S(=O)(O)c1cccc(N=Nc2c(O)ccc3ccccc23)c1	30.2	.	.	.	.	.
COc1ccc(CC(/C=C/c2ccc(F)cc2)c2ccccc2)cc1 (configuration not stated)	.	/	/	/	/	/
Cn1c(=O)c(NCCc2ccccc2)c2c3c(cccc31)C(=O)c1ccccc1-2	97.0	.	.	.	.	68.9	RORg counter=.
COCCSc1ncccc1-c1nc2ccccc2[nH]1	.	/	/	/	/	/
Cc1nn(C)c(C)c1NC(=O)CSc1nc(-c2ccccc2Cl)nc2c1cnn2-c1ccccc1	102.2	.	.	.	.	91.9	RORg counter=6.77
O=S(=O)(NCCc1csc(-c2cccnc2)n1)c1cccs1	23.9	.	.	.	.	.
CCCCc1nc2sc3c(SCCN(C)C)ncnc3c2c2c1CCC2	30.8	.	.	.	.	46.7	RORg counter=.
COc1nc(-c2ccccc2)ccc1-c1noc(-c2cccs2)n1	59.0	.	.	.	.	40.2	RORg counter=.
COC(=O)c1ccc2nc(C3CCCCC3)c(Cc3ccccc3C(F)(F)F)n2c1	18	/	.	.	.	12
Nc1nc2c(-c3ccc([N+](=O)[O-])cc3)nnn2c2ccccc12	.	/	/	/	.	/
CN(CC(=O)Nc1cc([N+](=O)[O-])ccc1Cl)Cc1ccc(Br)cc1	.	.	.	.	.	/
CCc1cccc2c(C(C)c3ccccc3O)c[nH]c12 (configuration not stated)	.	/	/	/	/	/
O=C(O)CSc1ncnc2c1oc1ccccc12	.	.	.	.	.	/
Cc1cc(N2CCN(CC(C)(C)O)C[C@H]2C)ccc1N1CCN(CC(C)(C)O)[C@@H](C)C1	.	/	/	/	.	/
SMILES	Rev-erbA mod	VLA-4 inh	Granule exo inh	ABCB6 inh MLPCN	PG9 binder	Rev-erbA confirm	others
Fc1ccc(F)c(Cn2ccc3ccc(-c4ccc5ccn(Cc6cc(F)ccc6F)c5c4)cc32)c1	.	/	/	/	/	/
COc1cc(/C=C/C(=O)O)ccc1O	.	.	.	.	.	/
CC(=O)N1c2ccccc2C(=O)NCC1C(=O)NC(C)(C)C (configuration not stated)	.	/	/	/	/	/
Nn1c(SCC(=O)N2CCOCC2)nnc1-c1n[nH]c2c1CCC2	.	/	/	/	/	/
CCOC(=O)c1sc(NC(=O)c2ccccc2F)c(C(N)=O)c1C	20.0	.	.	.	.	.
COC(=O)c1cc(C(C)c2c[nH]c3ccccc23)n2ccccc12 (configuration not stated)	.	/	/	/	/	/
CC1CC(C)CN(c2oc(-c3ccccc3Cl)nc2C#N)C1 (configuration not stated)	17.7	.	.	.	.	.
C=CCn1c(COc2ccc(Cl)cc2)nnc1SCC(=O)c1ccccc1	.	/	/	/	/	/
O=C(NCC1CCCO1)c1nn2c(C(F)(F)F)cc(-c3cc(Br)cs3)nc2c1Br (configuration not stated)	22.9	.	.	.	.	.
O=[N+]([O-])c1ccccc1N=Nc1ccc(O)cc1O	32.4	/	.	.	.	16.8
C/C(N)=C(/C#N)C(=O)CSc1nc2ccccc2c(=O)n1Cc1ccc(C)cc1	69.7	.	.	.	.	25.4
COc1ccc(S[C@]2(C(=O)N3CCN(c4ncccn4)CC3)CC(=O)N(C(=O)/C=C/c3ccccc3)[C@@H]2c2ccc(OC)cc2)cc1	.	/	/	/	/	/
COc1cc(O)c(C(CC(=O)N2CCCC(C)C2)c2ccccc2)c(OC)c1 (configuration not stated)	.	/	/	/	/	/
CCOC(=O)c1sc(NC(=O)c2ccc(S(=O)(=O)N3CCCCCC3)cc2)nc1-c1ccccc1	28.8	.	.	.	.	.
O=C(CCc1c[nH]c2ccccc12)NCCc1ccc2c(c1)OCCO2	28.3	.	.	.	.	32.1	RORg counter=.
CCOC(=O)c1nn(-c2ccc(F)cc2)c(=O)cc1OCC(=O)Nc1ccc(F)c(F)c1	170	.	.	.	.	129	RORg counter=.
S=C(Nc1ccccc1Br)OCCN1CCCC12CCC(c1ccccc1)CC2 (configuration not stated)	.	/	/	/	/	/
CCCCN1CCS(=O)(=O)N(Cc2cn(Cc3cccc(Cl)c3)nn2)C(C(=O)OC)C1 (configuration not stated)	.	/	/	/	/	/
COC(=O)c1ccc(Cn2ccc3ccc(-c4ccc5ccn(C(=O)C6CCCCC6)c5c4)cc32)cc1	24.9	/	/	/	/	33.6	RORg counter=.
COc1ccc(NC(=O)/C(C#N)=C\c2ccc(N3CCOCC3)o2)cc1	65.3	.	.	.	.	40.5	RORg counter=.
CCOC(=O)c1sc(NC(=O)CN2C(=O)NC3(CCCCCCC3)C2=O)c(C(=O)OCC)c1C	28.2	.	.	.	.	.
CCN(CC)c1ccc(/C=C2\C(=N)N3N=C(CC(=O)N4CCOCC4)SC3=NC2=O)cc1	37	.	.	.	.	22
O=C(Nc1cccc(F)c1)OC1CC2CC1[C@H]1CCCCN1[C@H]2Cc1ccccc1 (some centres not stated)	.	/	/	/	/	/
COC(C/C=C/[C@@H](O)[C@H](C)OCc1ccccc1)OC	.	/	.	.	.	/
COc1ccc(C(C)=O)cc1CSC(=S)N1CCSCC1	.	/	/	/	.	/
COc1cccc(-c2nn(-c3ccccc3)cc2C(=O)OCC(=O)Nc2ncc(Cl)cc2Cl)c1	.	.	.	.	.	/
CC(=O)Nc1ccc(Nc2c3c4c(cccc4n(C)c2=O)C(=O)c2ccccc2-3)cc1	33.4	.	.	.	.	31.3	RORg counter=.
